Results reported in the OligoGym collection.

Experiments:
Assay in all cases: pooled miR-30 sensor sort-seq; sequence = guide strand
Conditions in all cases: shRNA
JAM3 = target: JAM3
JMJD1C = target: JMJD1C
JMJD8 = target: JMJD8
JOSD1 = target: JOSD1
JDP2 = target: JDP2
KAAG1 = target: KAAG1
KBTBD10 = target: KBTBD10
KBTBD12 = target: KBTBD12
Also: reference of the scale not given here.

TGAGTGTCTAGCTCTGTCCGAG showed a sensor-assay potency score (higher = more potent) (JAM3) of -0.68.
TAGTCTTGAAGTCTTCTCCTGA was tested, and the sensor-assay potency score (higher = more potent) (JMJD1C) was 0.704.
Sequence TAGATCACTTCTGAGTACCCGG has a sensor-assay potency score (higher = more potent) (JMJD8) of -0.223.
TCGAACACAGATCCAGTGCTGC gave a sensor-assay potency score (higher = more potent) (JOSD1) of -0.708.
TAGCTCACTTTTCACGGGCTGG showed a sensor-assay potency score (higher = more potent) (JDP2) of -0.699.
Sequence ATCTATTCTAACTACTCCGTTT has a sensor-assay potency score (higher = more potent) (JMJD1C) of -1.09.
TTCATCTTGAATTTTCTTCCAC gave a sensor-assay potency score (higher = more potent) (JAM3) of 0.166.
TACAGCACCTCACCAGCCCGGA showed a sensor-assay potency score (higher = more potent) (JMJD8) of -0.942.
With TACGACCGTAGATCACTTCTGA the sensor-assay potency score (higher = more potent) (JMJD8) was 0.324.
TTAACTTGTTATCTGTGCCTAC gave a sensor-assay potency score (higher = more potent) (JMJD1C) of 0.548.
Work on TTATTGACGCATTCATCTCTGA yielded a sensor-assay potency score (higher = more potent) (JMJD8) of -0.0992.
For TTTGGTTGCAACTCATGGCTTT, the sensor-assay potency score (higher = more potent) (JDP2) was 0.0923.
TTGTGAGGTGTCACCATGGTGT was tested, and the sensor-assay potency score (higher = more potent) (JOSD1) was -0.922.
Sequence TCGTTTCAGGAGGCGATCCCGC has a sensor-assay potency score (higher = more potent) (KAAG1) of -1.24.
Sequence TAGCTCCTGAAGCATAACGTAT has a sensor-assay potency score (higher = more potent) (KBTBD10) of -1.66.
TTCTTTGTTATGATTTACCCAT gave a sensor-assay potency score (higher = more potent) (KBTBD12) of -0.456.
TTCTCGTTCGTTTCAGGAGGCG showed a sensor-assay potency score (higher = more potent) (KAAG1) of -0.584.
For TACAGCTGTACTGAATCGGTAC, the sensor-assay potency score (higher = more potent) (KBTBD12) was -0.257.
With TCAGTTTCTCGTTCGTTTCAGG the sensor-assay potency score (higher = more potent) (KAAG1) was -0.203.
With ATCTCTTGCAGCGTATCCCGGG the sensor-assay potency score (higher = more potent) (JOSD1) was -0.409.
Work on TTTCTCGTTCGTTTCAGGAGGC yielded a sensor-assay potency score (higher = more potent) (KAAG1) of 0.381.
Sequence TGATGTTTTAGAAACTTCCTGA has a sensor-assay potency score (higher = more potent) (JOSD1) of 0.299.
TTGTCTAGCACTACCTCCTTTT gave a sensor-assay potency score (higher = more potent) (KBTBD10) of -0.574.
In the case of TATGTCTTGATCTGATTCCTGA, the sensor-assay potency score (higher = more potent) (KBTBD12) is reported as 0.119.
TTCCTGAGCTCGCTCTCGCCTC showed a sensor-assay potency score (higher = more potent) (JOSD1) of -1.09.
TTTAGAAACTTCCTGAGCTCGC showed a sensor-assay potency score (higher = more potent) (JOSD1) of 0.218.
In the case of TTGCATACAGAGATCCAGCCAG, the sensor-assay potency score (higher = more potent) (KBTBD10) is reported as -0.134.
For TTTCAGGAGGCGATCCCGCGCC, the sensor-assay potency score (higher = more potent) (KAAG1) was -0.845.
TTTAATAACACCGACACACTTT was tested, and the sensor-assay potency score (higher = more potent) (KBTBD12) was 0.48.
For ATTGTCTAGCACTACCTCCTTT, the sensor-assay potency score (higher = more potent) (KBTBD10) was -0.463.
With TTCGTCAGTTTCTCGTTCGTTT the sensor-assay potency score (higher = more potent) (KAAG1) was -0.143.
Sequence TTTTGCTGGGTAACAATGCTGG has a sensor-assay potency score (higher = more potent) (KBTBD10) of -0.684.
TTGAGTTTGGAGTCGAGGTTGT was tested, and the sensor-assay potency score (higher = more potent) (JOSD1) was 0.206.
Sequence TAGAAACTTCCTGAGCTCGCTC has a sensor-assay potency score (higher = more potent) (JOSD1) of 0.337.
ATTCGTCAGTTTCTCGTTCGTT was tested, and the sensor-assay potency score (higher = more potent) (KAAG1) was -0.19.
TTCATCAGGAAGATCCATCTGA was tested, and the sensor-assay potency score (higher = more potent) (KBTBD12) was 0.942.
